DT40 TDP1 no CPT = qHTS for Inhibitors of human tyrosyl-DNA phosphodiesterase 1 (TDP1): qHTS in cells in absence of CPT. DT40 Tdp1-/- hTDP1 cells, no CPT, ATP luminescence, 48 h. Potency, µM (doses to about 46.2 µM), most hits filed as inhibitors. hit rate 15% among 420,000; note: nearly all actives have a fitted effect of over 55% in size
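Chicken DT40 Tdp1-/- cells stably complemented with human TDP1 were seeded at 400 cells/well with DMSO in place of 20 nM camptothecin. After compound pinning, cells grew at least 48 hr at 37 °C; viability read by CellTiter-Glo luminescence.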
HT1080-NT tox = kills 2HG-producing HT-1080-NT fibrosarcoma cells; HT-1080-NT fibrosarcoma viability, CellTiter-Glo ATP luminescence, 48 h; hit rate 1.6% among 360,000; Potency, µM (series often up to 46.1 µM), usual class: cytotoxic;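 note: NT is the 2HG producing partner of a matched IDH1 knockdown line; nearly all actives have a fitted effect of over 55% in size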
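750 cells/well, RPMI + 5% FBS; 2 h settle, compound pin-transfer, 48 h at 37 degrees C. CellTiter-Glo 10 min RT, luminescence. Normalized to DMSO and media-only wells.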
HT1080 IDH1KD tx = toxicity to HT-1080 IDH1 knockdown cells (counter line); HT-1080 IDH1 knockdown viability, ATP luminescence, 48 h; Potency, µM (titrated, usually from 46.1 µM), usual class: cytotoxic; hit rate 2% among 360,000
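Cytotoxicity counter-line: IDH1KD HT-1080, 48 h, CellTiter-Glo. Curves classed by r2, magnitude and activity.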
HepG2 tox = kills HepG2 cells in TGF-b inhibitor counter-screen | HepG2 CAGA-GFP viability, ATP luminescence, 18 h | Potency, µM (series often up to 46.1 µM), usual class: cytotoxic | hit rate 0.76% among 410,000
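HepG2 CAGA-GFP cells (1000/well, DMEM with 1% FBS) received compound, then TGF-beta at 500 pg/mL final, and were incubated 18 hours at 37 degrees C. Viability was read by CellTiter-Glo luminescence. Media-only wells were set as complete cell-killing and DMSO as no toxicity.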
DT40 TDP1 CPT = DT40-hTDP1 cell growth loss with CPT | hit rate 12% among 420,000 | Potency, µM (top dose mostly 46.2 µM), actives largely listed as inhibitors | chicken DT40 Tdp1-/-;hTDP1 cells + 20 nM CPT, ATP luminescence, 48 h | AID 686979; note: nearly all actives have a fitted effect of over 55% in size
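Chicken DT40 Tdp1-/- cells complemented with human TDP1, 400 cells/well, exposed to compounds plus 20 nM camptothecin for at least 48 h at 37 C; viability read as ATP content by CellTiter-Glo luminescence.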
TGFb SMAD3 inh = inhibitors of TGF-b signaling | hit rate 1.2% among 410,000 | Potency, µM (titrated, usually from 46.1 µM), usual class: inhibitors | HepG2 CAGA-GFP TGF-b/SMAD3 reporter, GFP fluorescence, 18 h; TGF-beta stimulated, 500 pg/mL final; note: nearly all actives have a fitted effect of over 65% in size
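Inhibition was scored as loss of TGF-beta-induced (500 pg/mL final, 18 hours, 37 degrees C) GFP in HEPG2 cells carrying a CAGA-GFP reporter, in DMEM with 1% FBS. Well GFP was summed per cell; Activity was normalised to unstimulated and stimulated DMSO wells, then concentration-response fitting.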
Hits are given with their value; – = inactive; ? = inconclusive; · = no result shown; [ ] = dose if it differs, or a comment. Sampled rows, rich in hits. Any-hit rate of the full collection: about 17%. Calls come from the whole dose curve; as a rule, active = well fitted curve in the direction sought with a large enough effect; inconclusive = small, poorly fitted or top-dose-only effect, or another doubt; inactive = no such curve, though single readings can be large; an effect the other way counts as inactive or inconclusive.

SMILES	DT40 TDP1 no CPT	HT1080-NT tox	HT1080 IDH1KD tx	HepG2 tox	DT40 TDP1 CPT	TGFb SMAD3 inh
CN(c1ccccc1)S(=O)(=O)c1ccc(C(=O)NCc2ccccn2)cc1	?	–	–	–	?	–
CCOc1ccc(CNC(=O)CCc2cn(Cc3ccccc3)c3ccccc23)cc1	?	–	–	–	–	?
O=C(Nc1cccc(Cl)c1)Nc1ccc(Br)cc1F	12µM	–	–	–	21µM	?
NC(=O)c1nsc(C(=O)N(CCc2ccccc2)C(C(=O)NC2CCCC2)c2ccco2)c1N (centres undefined)	?	–	–	–	?	–
COc1cc2nc(N3CCCC(O)C3)c(CNCc3ccccc3C(F)(F)F)cc2c(OC)c1OC (centres undefined)	?	·	·	·	–[9.04 µM]	·
O=C(NNC(=O)C1CCC1)c1ccccc1F	–	–	–	–	–	–
COc1cc(C(=O)O/N=C2\CCCc3c2ccc(OC)c3[N+](=O)[O-])cc(OC)c1OC	3.3µM	–	–	–	10µM	–
CCOC(=O)c1c(NC(=O)CCl)sc(CN(C)C)c1-c1ccccc1	9.2µM	?	?	–	4.1µM	?
C[C@@H]1CCCCO[C@@H](CN(C)Cc2ccncc2)[C@@H](C)CN([C@H](C)CO)C(=O)c2cc(NC(=O)c3ccccc3)ccc2O1	?	–	–	–	–	–
COC(=O)c1ccc(N2CCOCC2)c(NC(=O)c2ccc3c(c2)OCO3)c1	?	–	–	–	–	–
Cc1cc(=O)oc2cc(OCC(=O)c3ccc4c(c3)NC(=O)CO4)ccc12	–	–	–	–	–	–
CCOC(=O)c1c(-c2ccc(-c3ccccc3)cc2)csc1NC(=O)CCN1CCOCC1	15µM	?	?	–	18µM	?
CSc1nn(Cc2ccc(F)cc2)c(N)c1S(=O)(=O)c1ccc(Cl)cc1	16µM	·	·	14µM	?	10µM
COc1ccc(-c2csc(C(NC(C)=O)c3cccc(F)c3)n2)cc1 (centres undefined)	16µM	–	–	–	?	–
COc1ccc(CN2C(=O)C(CC(C)C)Nc3ncnc(N4CCN(c5ccccc5)CC4)c32)cc1 (centres undefined)	?	?	–	–	18µM	?
O=C(CCCn1c(=O)c2ccccc2n(Cc2cccc(F)c2)c1=O)NCc1ccccc1Cl	?	·	·	–	?	–
Cc1sc2ncnc(Nc3ccc(N4CCOCC4)cc3)c2c1-c1ccccc1	?	–	–	–	16µM	?
Cc1ccccc1NC(=O)c1cc[n+]([O-])cc1	–	–	–	–	–	–
Cc1ccc(F)c(S(=O)(=O)NC(=O)C2(C)CCN2C(=O)C2(c3ccc(Cl)cc3)CCC2)c1 (centres undefined)	?	–	–	–	16.4µM	?
COc1ccc(CN2CCN(C(=O)c3ccc(S(=O)(=O)N4CCCCCC4)cc3)CC2)cc1F	21µM	–	–	–	21µM	?
CCCCC(C(=O)NC1CCCC1)N(Cc1ccco1)C(=O)Cn1nnc(-c2ccc(F)cc2)n1 (centres undefined)	23µM	–	–	–	23µM	?
CCCN1C(=O)C(Cc2nc3ccccc3c(=O)n2CC)c2cc(Br)ccc21 (centres undefined)	1.16µM	·	·	–	1.16µM	7.94µM
CN(C)C(=O)c1ccc(/C=C/c2ccnc3ccccc23)cc1	16µM	·	·	–	?	?
COCc1cccc(-c2csc(C(C)(O)c3cccc(F)c3)n2)c1 (centres undefined)	?	–	?	–	?	–
Cc1nc(CCNC(=O)CC2C(=O)NCCN2Cc2ccccc2)nc2c1CCC2 (centres undefined)	–	–	–	–	–	–
SMILES	DT40 TDP1 no CPT	HT1080-NT tox	HT1080 IDH1KD tx	HepG2 tox	DT40 TDP1 CPT	TGFb SMAD3 inh
N[C@@H](C(=O)N[C@@H]1C(=O)N2C(C(=O)O)=C(CSc3cn[nH]n3)CS[C@H]12)c1ccc(O)cc1	–	·	·	·	–	·
COc1ccc(NC(=O)C(=O)NCC(c2cccnc2)N2CCc3ccccc32)cc1OC (centres undefined)	21µM	·	·	–	?	?
Cc1ccc(-c2csc3ncnc(SCC(=O)c4ccc5c(c4)OCCO5)c23)cc1	?	–	–	–	?	–
Cc1cc(-n2c(C)cc(C(=O)COc3cc(F)ccc3[N+](=O)[O-])c2C)no1	15µM	–	–	–	?	–
COc1ccc(-c2cc(C(=O)Nc3c(C)nn(Cc4ccc(Cl)cc4)c3C)no2)cc1	?	–	?	–	–	–
O=c1[nH]c2c(c3c1CCCC3)CCCC2	–	–	–	–	21µM	–
Cc1cccc(C)c1NC(=O)COc1ccc2c(C)c(Cc3ccccc3)c(=O)oc2c1	12µM	–	–	–	?	–
CCc1sc(C(=O)Nc2ccc(N3CCOCC3)cc2)cc1C	?	?	?	–	21µM	–
CCOc1cc(S(=O)(=O)N2CC=C(c3ccc(F)cc3)CC2)c(OCC)cc1-n1cnnn1	10µM	–	–[9.24 µM]	–	15µM	–
Cc1nc2cc(F)ccc2n1C1CCN(C(=O)c2ccc(F)cc2F)CC1	?	?	–	–	?	–
COCc1cc(O)c(O)c(O)c1-c1c(COC)cc(O)c(O)c1O	4.47µM	·	·	–	5.01µM	–
CCC(=O)O	–	·	·	·	–	·
CCCNC(=O)Cn1nc(-c2ccc(C)c(C)c2)c2cnc3ccc(OC)cc3c21	8.2µM	·	·	–	10.3µM	–
Cn1c(=O)c(=O)n(C)c2cc(S(=O)(=O)NCc3ccc(Cl)cc3)ccc21	?	–	–	–	16µM	–
CCOc1ccc(C(=O)Nc2cc(-c3nc4ccccc4s3)ccc2OC)cc1	·	·	·	–	·	–
Cn1c(-c2ccc3c(c2)OCO3)cnc1NCc1ccccc1	?	?	?	–	21µM	–
Cc1ccc(S(=O)(=O)SCCCSS(=O)(=O)c2ccc(C)cc2)cc1	20.6µM	–	–	–	18.4µM	–
COC(=O)CCC[C@H]1CC2(C[C@H](CCCO[Si](C)(C)C(C)(C)C)N1C(=O)OC(C)(C)C)OCCO2	18µM	–	–	–	?	–
COC(=O)[C@]12CCCCC=C1N(Cc1cccc3ccccc13)C(=O)[C@H](CC(=O)NCc1ccccc1)C2	18.4µM	?	?	·	?	·

Screens deposited in PubChem by National Center for Advancing Translational Sciences (NCATS).
